Here are results for eight sequences from article PMC7862700, “An all-to-all approach to the identification of sequence-specific readers for epigenetic DNA modifications on cytosine”.

Assay in all cases: DAPPL (digital affinity profiling via proximity ligation, sequencing); 10 mM Tris-HCl pH 7.5, 50 mM NaCl, 1 mM DTT, 4% glycerol, room temperature, 30 min; GST-TFs on glutathione beads, 16-mer random dsDNA library, 0.1% formaldehyde crosslink after washing; high values mean tight binding
What all share (details): protein: recombinant; tags: N-terminal GST; dsDNA, one strand shown

One test has as its target T1, ERF (Homo sapiens, UniProt P50548 1-548).
T1 sequence: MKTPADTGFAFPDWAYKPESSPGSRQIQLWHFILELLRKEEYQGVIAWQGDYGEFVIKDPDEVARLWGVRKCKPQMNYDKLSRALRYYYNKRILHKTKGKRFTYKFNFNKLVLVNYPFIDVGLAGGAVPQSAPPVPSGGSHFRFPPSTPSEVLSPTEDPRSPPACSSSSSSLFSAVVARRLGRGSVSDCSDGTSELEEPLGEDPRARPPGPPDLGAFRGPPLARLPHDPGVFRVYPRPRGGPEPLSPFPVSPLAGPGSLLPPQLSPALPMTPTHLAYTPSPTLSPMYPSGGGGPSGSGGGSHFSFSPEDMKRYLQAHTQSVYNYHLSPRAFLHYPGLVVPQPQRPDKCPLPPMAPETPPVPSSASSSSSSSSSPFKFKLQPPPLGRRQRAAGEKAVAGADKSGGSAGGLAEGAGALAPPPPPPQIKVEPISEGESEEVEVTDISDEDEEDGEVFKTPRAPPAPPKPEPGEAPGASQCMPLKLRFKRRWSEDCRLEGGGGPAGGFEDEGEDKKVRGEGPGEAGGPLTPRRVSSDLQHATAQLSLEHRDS
Summed up:
(§1)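 Beads coated with glutathione captured GST-fused human transcription factors that had been expressed in yeast, and the factors were then given DNA barcodes and pooled with a tag-only sample. The pools were incubated with 200 nmole of a random double-stranded 16-mer DNA library in Tris/NaCl/DTT/glycerol buffer for 30 min at room temperature, washed, crosslinked with 0.1% formaldehyde and proximity-ligated with BsaI/T4 ligase at 37 °C for 1 h. PCR amplification and Illumina NextSeq500 sequencing came last. Binding signal is each hexamer's read frequency for a factor divided by its frequency for the tag-only sample.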

For a further test, the target named is T2, ETV3L (Homo sapiens, UniProt Q6ZN32 1-361).
T2 sequence: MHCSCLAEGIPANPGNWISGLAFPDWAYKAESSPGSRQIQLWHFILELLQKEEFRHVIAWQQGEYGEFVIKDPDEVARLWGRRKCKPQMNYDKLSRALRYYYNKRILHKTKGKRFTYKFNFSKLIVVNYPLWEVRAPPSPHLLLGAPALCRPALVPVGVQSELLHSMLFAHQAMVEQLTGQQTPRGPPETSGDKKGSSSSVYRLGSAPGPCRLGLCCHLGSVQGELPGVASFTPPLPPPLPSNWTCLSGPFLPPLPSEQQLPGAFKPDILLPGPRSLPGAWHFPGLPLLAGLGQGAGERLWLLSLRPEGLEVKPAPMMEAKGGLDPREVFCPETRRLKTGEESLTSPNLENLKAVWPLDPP
Summed up:
as §1

The target of a further test is T3, ETS2 (Homo sapiens, UniProt P15036 1-469).
T3 sequence: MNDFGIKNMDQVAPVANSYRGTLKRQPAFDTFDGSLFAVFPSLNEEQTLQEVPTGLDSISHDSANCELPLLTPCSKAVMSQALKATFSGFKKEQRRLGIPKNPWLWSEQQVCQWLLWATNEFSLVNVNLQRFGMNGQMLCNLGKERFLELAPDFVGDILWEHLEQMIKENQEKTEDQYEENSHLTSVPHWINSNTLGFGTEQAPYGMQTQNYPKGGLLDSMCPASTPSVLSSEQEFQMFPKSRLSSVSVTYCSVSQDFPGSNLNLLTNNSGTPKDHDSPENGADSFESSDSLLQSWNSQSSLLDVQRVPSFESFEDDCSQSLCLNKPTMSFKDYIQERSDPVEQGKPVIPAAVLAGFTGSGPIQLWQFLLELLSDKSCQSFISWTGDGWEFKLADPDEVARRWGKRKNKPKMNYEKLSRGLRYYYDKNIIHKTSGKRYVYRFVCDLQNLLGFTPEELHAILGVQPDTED
In a few lines:
as §1

The next test deals with T4, SPDEF (Homo sapiens, UniProt O95238 1-335).
T4 sequence: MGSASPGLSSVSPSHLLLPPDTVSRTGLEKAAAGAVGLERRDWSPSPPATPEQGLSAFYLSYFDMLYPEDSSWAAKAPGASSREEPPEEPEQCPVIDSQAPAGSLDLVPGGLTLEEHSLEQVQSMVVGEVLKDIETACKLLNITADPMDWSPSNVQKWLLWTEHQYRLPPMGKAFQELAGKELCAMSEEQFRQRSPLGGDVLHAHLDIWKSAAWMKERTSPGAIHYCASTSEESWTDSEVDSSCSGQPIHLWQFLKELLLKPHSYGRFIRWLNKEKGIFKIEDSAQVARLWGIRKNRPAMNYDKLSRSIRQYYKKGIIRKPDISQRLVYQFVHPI
Summed up:
as §1

Another test deals with T5, ETV7 (Homo sapiens, UniProt Q9Y603 1-341).
T5 sequence: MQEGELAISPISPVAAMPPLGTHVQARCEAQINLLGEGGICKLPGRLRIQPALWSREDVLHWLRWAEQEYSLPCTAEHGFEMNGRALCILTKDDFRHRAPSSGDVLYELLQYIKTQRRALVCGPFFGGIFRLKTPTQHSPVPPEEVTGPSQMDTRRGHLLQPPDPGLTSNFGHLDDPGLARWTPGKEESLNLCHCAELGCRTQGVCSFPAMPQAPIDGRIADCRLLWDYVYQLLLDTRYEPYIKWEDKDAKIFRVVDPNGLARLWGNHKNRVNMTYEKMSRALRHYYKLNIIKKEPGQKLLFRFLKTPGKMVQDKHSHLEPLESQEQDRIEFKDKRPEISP
Summed up:
as §1

The target in another test is T6, ELF5 (Homo sapiens, UniProt Q9UKW6-2 1-255).
T6 sequence: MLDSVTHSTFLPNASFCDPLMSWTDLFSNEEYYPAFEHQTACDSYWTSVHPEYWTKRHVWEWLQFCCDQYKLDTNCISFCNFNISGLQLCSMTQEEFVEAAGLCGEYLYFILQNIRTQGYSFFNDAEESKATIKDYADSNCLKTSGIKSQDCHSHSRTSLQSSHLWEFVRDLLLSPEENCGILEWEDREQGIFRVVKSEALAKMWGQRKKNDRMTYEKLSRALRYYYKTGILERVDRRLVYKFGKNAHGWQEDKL
In a few lines:
as §1

The next test concerns the target T7, ETV3 (Homo sapiens, UniProt P41162-2 1-143).
T7 sequence: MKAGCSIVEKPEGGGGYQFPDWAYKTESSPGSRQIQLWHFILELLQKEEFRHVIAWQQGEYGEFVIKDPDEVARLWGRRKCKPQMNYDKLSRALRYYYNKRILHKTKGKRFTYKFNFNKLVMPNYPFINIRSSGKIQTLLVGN
Summed up: as §1

The next test deals with ETV6 (Homo sapiens, UniProt P41212 1-452). Summed up:
as §1

Sequence of ETV6 (P41212 whole entry): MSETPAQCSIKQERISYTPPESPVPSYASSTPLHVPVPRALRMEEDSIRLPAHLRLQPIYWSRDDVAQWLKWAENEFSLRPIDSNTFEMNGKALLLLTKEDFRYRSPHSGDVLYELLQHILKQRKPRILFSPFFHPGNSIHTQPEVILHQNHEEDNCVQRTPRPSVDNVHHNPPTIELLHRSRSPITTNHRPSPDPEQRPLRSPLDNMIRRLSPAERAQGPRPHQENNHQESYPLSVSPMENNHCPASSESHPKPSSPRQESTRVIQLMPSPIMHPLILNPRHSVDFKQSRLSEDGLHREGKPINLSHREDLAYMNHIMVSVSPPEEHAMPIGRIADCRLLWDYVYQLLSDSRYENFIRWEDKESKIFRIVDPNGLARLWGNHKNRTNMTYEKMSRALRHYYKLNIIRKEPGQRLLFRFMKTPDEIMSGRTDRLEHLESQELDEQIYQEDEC

Take AGTTCC: the binding signal was 1.73 fold enrichment (6-mer frequency, TF over GST control) in the test with ERF; 2.15 fold enrichment (6-mer frequency, TF over GST control) with ETV3L; 2.17 fold enrichment (6-mer frequency, TF over GST control) with ETS2; 2.56 fold enrichment (6-mer frequency, TF over GST control) with SPDEF; 1.94 fold enrichment (6-mer frequency, TF over GST control) with ETV7; 2.79 fold enrichment (6-mer frequency, TF over GST control) with ELF5. Also, the binding signal was 2.38 fold enrichment (6-mer frequency, TF over GST control) with ETV3 and 2.17 fold enrichment (6-mer frequency, TF over GST control) with ETV6.

With CCAACG, the binding signal in the test with ERF is 1.29 fold enrichment (6-mer frequency, TF over GST control); with ETV3L, 1.1 fold enrichment (6-mer frequency, TF over GST control); with ETS2, 1.08 fold enrichment (6-mer frequency, TF over GST control); in the test with SPDEF, 1.13 fold enrichment (6-mer frequency, TF over GST control); with ETV7 it was 1.13 fold enrichment (6-mer frequency, TF over GST control); in the test with ELF5, 1.1 fold enrichment (6-mer frequency, TF over GST control). Also, the binding signal with ETV3 was 1.09 fold enrichment (6-mer frequency, TF over GST control); with ETV6, 1.22 fold enrichment (6-mer frequency, TF over GST control).

On to ATACGG, for which the binding signal is 1.28 fold enrichment (6-mer frequency, TF over GST control) with ERF; 1.15 fold enrichment (6-mer frequency, TF over GST control) with ETV3L; 1.22 fold enrichment (6-mer frequency, TF over GST control) with ETS2; 1.31 fold enrichment (6-mer frequency, TF over GST control) with SPDEF; 1 fold enrichment (6-mer frequency, TF over GST control) in the test with ETV7; 1.32 fold enrichment (6-mer frequency, TF over GST control) in the test with ELF5. Besides, the binding signal with ETV3 is 1.31 fold enrichment (6-mer frequency, TF over GST control); with ETV6, 1.18 fold enrichment (6-mer frequency, TF over GST control).

Take ACGTAA: the binding signal was 1.12 fold enrichment (6-mer frequency, TF over GST control) in the test with ERF; 1.09 fold enrichment (6-mer frequency, TF over GST control) in the test with ETV3L; 1.08 fold enrichment (6-mer frequency, TF over GST control) in the test with ETS2; 1.11 fold enrichment (6-mer frequency, TF over GST control) with SPDEF; 1.08 fold enrichment (6-mer frequency, TF over GST control) in the test with ETV7; 1.09 fold enrichment (6-mer frequency, TF over GST control) with ELF5. The binding signal in the test with ETV3 is 1.17 fold enrichment (6-mer frequency, TF over GST control); with ETV6 it was 1.07 fold enrichment (6-mer frequency, TF over GST control).

Take AATAGA: the binding signal in the test with ERF was 1.19 fold enrichment (6-mer frequency, TF over GST control); in the test with ETV3L, 1.16 fold enrichment (6-mer frequency, TF over GST control); with ETS2, 1.1 fold enrichment (6-mer frequency, TF over GST control); in the test with SPDEF it was 1.05 fold enrichment (6-mer frequency, TF over GST control); with ETV7, 1.17 fold enrichment (6-mer frequency, TF over GST control); with ELF5, 1.11 fold enrichment (6-mer frequency, TF over GST control). Also, the binding signal in the test with ETV3 is 1.09 fold enrichment (6-mer frequency, TF over GST control); with ETV6 it was 1.17 fold enrichment (6-mer frequency, TF over GST control).

As to CTGCCA, the binding signal was 1.18 fold enrichment (6-mer frequency, TF over GST control) with ERF; 1.25 fold enrichment (6-mer frequency, TF over GST control) in the test with ETV3L; 1.18 fold enrichment (6-mer frequency, TF over GST control) with ETS2; 1.15 fold enrichment (6-mer frequency, TF over GST control) with SPDEF; 1.08 fold enrichment (6-mer frequency, TF over GST control) in the test with ETV7; 1.2 fold enrichment (6-mer frequency, TF over GST control) with ELF5. Further, the binding signal in the test with ETV3 was 1.09 fold enrichment (6-mer frequency, TF over GST control); with ETV6 it was 1.14 fold enrichment (6-mer frequency, TF over GST control).

Regarding CCGCTA, the binding signal was 1.38 fold enrichment (6-mer frequency, TF over GST control) with ERF; 1.27 fold enrichment (6-mer frequency, TF over GST control) in the test with ETV3L; 1.32 fold enrichment (6-mer frequency, TF over GST control) in the test with ETS2; 1.38 fold enrichment (6-mer frequency, TF over GST control) with SPDEF; 1.36 fold enrichment (6-mer frequency, TF over GST control) with ETV7; 1.41 fold enrichment (6-mer frequency, TF over GST control) with ELF5. The binding signal was 1.34 fold enrichment (6-mer frequency, TF over GST control) with ETV3 and 1.4 fold enrichment (6-mer frequency, TF over GST control) with ETV6.

For the sequence AAAAAA, the binding signal in the test with ERF was 1.35 fold enrichment (6-mer frequency, TF over GST control); with ETV3L, 1.28 fold enrichment (6-mer frequency, TF over GST control); with ETS2 it was 1.34 fold enrichment (6-mer frequency, TF over GST control); in the test with SPDEF, 1.21 fold enrichment (6-mer frequency, TF over GST control); with ETV7, 1.31 fold enrichment (6-mer frequency, TF over GST control); in the test with ELF5, 1.29 fold enrichment (6-mer frequency, TF over GST control). The binding signal was 1.33 fold enrichment (6-mer frequency, TF over GST control) in the test with ETV3 and 1.35 fold enrichment (6-mer frequency, TF over GST control) with ETV6.
